Measured values reported in ChEMBL document CHEMBL3988442, “University of Dundee, Small-Polar-MMV Screening Library” (2021).
About 13,000 (27%) of roughly 48,000 compounds showed an effect of 50% or more. The list shows a part of the results.

system: Wolbachia pipientis; test: Anti-Wolbachia Cell-Based Screen; type: functional; set-up: scale not given: in the data most compounds retested in dose-response had high values; details: 5 µM

Row | Compound | Percent Effect [%]
1 | CCc1nccn1CCCNC(=O)CN1CCN(c2ncccn2)CC1 | -11.95
2 | COCCN(C)C(=O)c1nc2c(s1)CCCN2C | 4.068
3 | COc1cccc(OCC(=O)N(C)c2cccnc2)c1 | 104.9
4 | CSc1ccc(CNc2ccccc2CN2CCC(O)CC2)cc1 | -4.512
5 | C=C(C)CN1CCC(Nc2nc(C)ns2)CC1 | 3.989
6 | CCc1ccc(CC)c(NCC(=O)N2CCCC(NC(C)=O)C2)c1 (stereo unspecified) | 8.422
7 | Cc1nnc(N2CCC(CCn3ccnc3C)CC2)o1 | 2.305
8 | Cc1cc(C)c2c(N(C)CC3CCOC3)ncnc2n1 (stereo unspecified) | 14.02
9 | CN(Cc1cccnc1)C[C@@H]1OC[C@H]2CN(Cc3ccoc3)CC[C@H]21.O=C(O)C(F)(F)F.O=C(O)C(F)(F)F.O=C(O)C(F)(F)F | 6.292
10 | COc1cccc(CN2CCOC(Cn3nc(C)cc3C)C2)c1 (stereo unspecified) | -2.903
11 | Cc1occc1C(=O)N1CCC(C(O)c2ccc(Cl)cc2)CC1 (stereo unspecified) | -7.182
12 | Cc1nn(C)c(C)c1CN(CCO)C(=O)C1COc2ccccc2C1 (stereo unspecified) | -4.476
13 | CN1CCS(=O)(=O)[C@@H]2CCN(C(=O)c3ccccc3)CC[C@@H]21.O=C(O)C(F)(F)F | -7.841
14 | CC1=NOC(C(=O)N(C)CCCn2nc(C)cc2C)C1 (stereo unspecified) | 25.07
15 | CNc1cc(-c2cc(OC)c(OC)c(OC)c2)ncn1 | 63.03
16 | O=C(c1cc(F)cc(F)c1)N1CCC2(CC1)CC2 | 32.79
17 | CCOc1ccnc(NCCc2nc(C)cc(=O)[nH]2)n1 | 25.33
18 | c1cnn(CC2CN(CC3CCCCC3)CCO2)c1 (stereo unspecified) | 102.2
19 | CCCNc1ncc(-c2cc(C3CC3)nc(N)c2C#N)cn1 | 97.87
20 | CCN(CC)CCCN1CCN(c2nc(C)cnc2C)CC1 | 20.67
21 | O=C1CC(C(=O)NCc2ccccc2Oc2ccccc2F)CCN1 (stereo unspecified) | 91.68
22 | CN(C(=O)Nc1cccc(C#N)c1)C1CCN(c2ccccn2)CC1 | -13.99
23 | Cc1nc2n(n1)CC(NCc1nnc(C(C)(C)C)o1)CC2 (stereo unspecified) | -15.95
24 | Cn1ccnc1CN1CCCCC1Cn1cccn1 (stereo unspecified) | 5.027
25 | CCCN1CCC(NCc2cccc(CN3CCOC(C)C3)c2)CC1 (stereo unspecified) | 27.7
26 | CN(C)C(=O)c1cn[nH]c1C1(C)CCN(c2ncccn2)CC1 | 98.94

Row | Compound | Percent Effect [%]
27 | Cc1cnn(CCC(=O)N2CCCC(c3noc(C)n3)C2)c1 (stereo unspecified) | 105
28 | Cc1nnc(SCCCNC(=O)c2ccc3c(c2)OCO3)s1 | -1.096
29 | COc1ccc(S(=O)(=O)N2CCC(OCc3ccccn3)C2)cc1Br (stereo unspecified) | 4.781
30 | O=C(c1ccc2ccccc2c1)C1CCCN(C(=O)Cn2cncn2)C1 (stereo unspecified) | 2.145
31 | CN(C)CC1(O)CCCN(C(=O)Cn2nc3ccccc3n2)CC1 (stereo unspecified) | -26.73
32 | Cc1cccc(CN2CCc3ncnc(N4CCOCC4)c3CC2)n1.O=C(O)C(F)(F)F | -7.957
33 | Cc1ccsc1CN(C)Cc1ncccc1C(=O)O | 8.285
34 | N#CCc1ccc(OCC(=O)NS(=O)(=O)c2ccc(Cl)s2)cc1 | -0.9374
35 | CN(c1ccncn1)C1CC2(CCN(C(=O)c3cccn3C)C2)C1 (stereo unspecified) | 100.1
36 | CCOC(=O)C1=NOC(Cc2cc(OC)c3c(c2)OCO3)C1 (stereo unspecified) | 92.3
37 | Cc1nc(N(C)C)cc(C2(C)CCNCC2)n1 | 111
38 | Cn1cccc1C(=O)N1CCC2(CCCN2S(C)(=O)=O)CC1 | -6.458
39 | CC(CNS(N)(=O)=O)Oc1cccc(Cl)c1 (stereo unspecified) | -1.116
40 | CN1C[C@H](O)[C@]2(CCN(Cc3ccc(OC(F)(F)F)cc3)C2)S1(=O)=O | 118.4
41 | CC(C)C(=O)N1CCCC2(CC(C(=O)NCc3cccnc3)=NO2)C1.O=C(O)C(F)(F)F (stereo unspecified) | -6.89
42 | O=C(NCCc1nnc2n1CCCCC2)N1CCC2(CCCC2)CC1 | -8.228
43 | OCC(O)CSCc1cc(Cl)ccc1Cl (stereo unspecified) | -6.234
44 | CN(C(=O)c1ccc(Cl)cc1)C1CCN(c2ccccn2)CC1 | 98.58
45 | Cc1cccc(CN2CCCCC2c2n[nH]cc2-c2cc(C)no2)c1.Cl (stereo unspecified) | 91.3
46 | O=C(CCc1cc(O)no1)N1CCC(Cc2ccc(F)cc2)CC1 | -4.234
47 | CC(C)n1[nH]c(=O)c2c1NC(=O)CC2C1CCCCC1 (stereo unspecified) | 0.5792
48 | COC(=O)N1CCC(CNS(=O)(=O)c2cnn(C)c2)CC1 | -8.062
49 | COc1c(C)cnc(CN(C)C(=O)c2ccccc2F)c1C | -7.265
50 | Cc1nc2ccccc2c(=O)n1CCC(=O)N1CCSCC1 | -8.454
51 | Cc1cc(C(=O)N2C[C@H]3CC[C@@H]2CN(Cc2ccccn2)C3)nc(N)n1 | 2.343
